In PubChem BioAssay (NCATS):
A number with no mark means an inactive call. Results filed as inconclusive are left out. The source made the active and inactive calls. Rule as the data show it, unless noted: active = potency below about 10 µM; inactive = the rest.

Tests used:
[1] = target: Muscarinic acetylcholine receptor M1 (Rattus norvegicus) (UniProt P08482); assay: qHTS Assay for Antagonists of Acetylcholine Muscarinic M1 Receptor: Measurement of IP-One Response (AID 944; active = well fitted inhibition curve with a large enough effect; also: nearly all actives have a fitted effect of over 75% in size)
Procedure, shortened: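 CHO cells stably expressing rat M1, pretreated 10 min with compound, then stimulated 30 min with carbachol at EC80 (200 nM) in LiCl-containing buffer pH 7.4; IP1 accumulation read by HTRF competition (665/620 nm).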

[2] = target: Lysosomal acid glucosylceramidase (Homo sapiens) (UniProt P04062); assay: Glucocerebrosidase-p2 (AID 348); details: purified GBA, blue fluorogenic substrate, 40 min; also: potency is read from the fitted curve at half-maximal effect
Procedure, shortened: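 Compounds titrated from 0.6 nM upwards against 0.2 nM enzyme in pH 5.9 citric acid/KH2PO4, taurocholate, tween-20; blue fluorogenic substrate 80 uM, 40 min room temperature, stopped and read Ex 365/Em 440 for AC50.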

Sequence of Muscarinic acetylcholine receptor M1 (Rattus norvegicus) (P08482 whole entry, looked up): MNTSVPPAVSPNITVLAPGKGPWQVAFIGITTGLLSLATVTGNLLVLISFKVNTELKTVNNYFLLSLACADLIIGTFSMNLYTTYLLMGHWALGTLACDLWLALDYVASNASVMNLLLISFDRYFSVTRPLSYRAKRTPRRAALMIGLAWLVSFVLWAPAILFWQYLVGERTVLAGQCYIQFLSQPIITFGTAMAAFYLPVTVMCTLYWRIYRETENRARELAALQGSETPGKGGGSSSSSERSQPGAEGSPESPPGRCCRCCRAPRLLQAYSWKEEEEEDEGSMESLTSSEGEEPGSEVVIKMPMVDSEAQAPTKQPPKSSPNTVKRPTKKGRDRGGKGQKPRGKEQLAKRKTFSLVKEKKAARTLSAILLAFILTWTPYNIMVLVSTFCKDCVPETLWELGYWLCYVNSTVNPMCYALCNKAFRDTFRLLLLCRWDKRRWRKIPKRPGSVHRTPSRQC
Sequence of Lysosomal acid glucosylceramidase (Homo sapiens) (P04062 whole entry, looked up): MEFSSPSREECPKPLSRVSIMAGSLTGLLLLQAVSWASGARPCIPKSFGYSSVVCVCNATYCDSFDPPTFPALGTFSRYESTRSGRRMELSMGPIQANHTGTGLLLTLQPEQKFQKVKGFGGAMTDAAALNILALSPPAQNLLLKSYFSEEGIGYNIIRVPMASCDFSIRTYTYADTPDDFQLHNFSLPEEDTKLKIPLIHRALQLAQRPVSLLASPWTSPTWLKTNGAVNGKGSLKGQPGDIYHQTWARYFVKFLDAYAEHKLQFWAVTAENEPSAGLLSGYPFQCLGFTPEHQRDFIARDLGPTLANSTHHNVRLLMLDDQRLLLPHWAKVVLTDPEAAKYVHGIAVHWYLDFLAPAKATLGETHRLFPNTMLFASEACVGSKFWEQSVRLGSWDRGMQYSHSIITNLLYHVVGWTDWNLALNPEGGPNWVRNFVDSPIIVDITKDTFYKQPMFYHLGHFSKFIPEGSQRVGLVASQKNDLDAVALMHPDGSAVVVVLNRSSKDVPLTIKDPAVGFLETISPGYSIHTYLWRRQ

Row | Structure (SMILES) | Potency [1] | Potency [2]
1 | O=C(O)[C@H]1CCN1 | inactive | –
2 | CN(C)CCC(C#N)(c1ccccc1)c1ccccc1 | – | > 11.4 µM
3 | CCc1ccc(CCN2CCCCC2)nc1 | – | > 11.4 µM
4 | NNc1c(C(N)=O)c2c(N)ncnc2n1[C@@H]1O[C@H](CO)[C@@H](O)[C@@H]1O | – | > 11.4 µM
5 | Nc1ccccc1O.O.O=C(O)[C@H]1[O][Sb][O][C@H]1C(=O)O | – | > 11.4 µM
6 | O=C(O)c1cc[c]([Hg][S]c2ncnc3nc[nH]c23)cc1 | – | 0.146 µM (active)
7 | O=C(c1ccccc1)[C@H]1[C@H](c2ccccc2[N+](=O)[O-])N1C1CCCCC1 (stereo partly drawn) | – | > 11.4 µM
8 | C[C@@H](Cc1ccc(O)cc1)NC[C@@H](O)c1cc(O)cc(O)c1 | inactive | –
9 | COC1=C(C)C(=O)c2c(c(COC(N)=O)c3n2C[C@@H]2[C@@H]3N2C)C1=O (stereo partly drawn) | – | > 11.4 µM
10 | CC[C@]1(OC(=O)CN)C(=O)OCc2c1cc1n(c2=O)Cc2cc3ccccc3nc2-1 | – | > 11.4 µM
11 | C[C@@H]1O[C@@H](O[C@H]2C[C@@H](O)[C@@]3(CO)[C@H]4[C@H](O)C[C@]5(C)[C@@H](C6=CC(=O)OC6)CC[C@]5(O)[C@H]4CC[C@@]3(O)C2)[C@@H](O)[C@H](O)[C@H]1O | – | > 11.4 µM
12 | O=[As](O)(O)c1ccc(Cc2ccc([As](=O)(O)O)cc2)cc1 | – | > 11.4 µM
13 | ClCC[N+]12CC[N+](CCCl)(CC1)C2 (tested in a mixture with another compound) | – | > 11.4 µM
14 | C[C@@H]1[C@H]2C=C[C@@H]1[C@@H](c1c3ccc(=O)c(O)c-3oc3c(O)c(O)ccc13)[C@@H]2C(=O)O | – | > 11.4 µM
15 | Cc1ccc(S(=O)ON2CCC(C(=O)O)(c3ccccc3)CC2)cc1 (stereo not drawn) | – | > 11.4 µM
16 | COc1cc2c(cc1O)C[C@@H]1c3c(cc(O)c(OC)c3-2)CCN1C | – | > 11.4 µM
17 | CC[C@@H]1[C@@H]2Cc3ccc(O)cc3[C@@]1(CC)CCN2C | – | > 11.4 µM
18 | Cc1ccc(NC(=[OH+])c2cc3ccccc3cc2O)c(C)c1.Cc1ccc(NC(=[OH+])c2cc3ccccc3cc2O)c(C)c1.[Ni] | – | > 11.4 µM
19 | C(=NCCN1CCOCC1)=NC1CCCCC1 | – | > 11.4 µM
20 | COc1cccc2c1C(=O)c1c(O)c3c(c(O)c1C2=O)C[C@](O)(/C(C)=N\O)C[C@@H]3O[C@H]1C[C@H](N)[C@@H](O)[C@H](C)O1 | – | > 11.4 µM
21 | O=C(Nc1ccc([As](=O)(O)O)cc1)Nc1cccc(Cl)c1Cl | – | > 11.4 µM
22 | CSC([N-]/N=C/c1cccc(C)n1)=[S]=[Cu].CS[C@H]([S-])[N-]/N=C/c1cccc(C)n1 | – | > 11.4 µM

Row | Structure (SMILES) | Potency [1] | Potency [2]
23 | COc1ccc2c(c1)[C@]13CCCC[C@@H]1[C@H](C2)NCC3 | inactive | –
24 | CCNCCC1(CC)C(=O)NC(=O)NC1=O | – | > 11.4 µM
25 | C=C[C@@H]1CN2CC[C@H]1C[C@H]2[C@H](O)c1ccnc2ccccc12 | – | > 11.4 µM
26 | C[C@H]1CC[C@@]2(NC1)O[C@@H]1C[C@@H]3[C@@H]4CC=C5C[C@@H](O)CC[C@]5(C)[C@@H]4CC[C@]3(C)[C@H]1[C@@H]2C | – | > 11.4 µM
27 | CC(=O)O[C@H]1CC[C@H]2[C@@H]3CCC4=C[C@@H](C5SCCS5)[C@H](OC(C)=O)C[C@]4(C)[C@H]3CC[C@@]12C | – | > 11.4 µM
28 | COC(=O)c1c(C)ccc2c(O)c3c(cc12)C(=O)c1c2c(cc(O)c1C3=O)[C@@]1(C)O[C@@](C)(O2)[C@@H](O)[C@H](N(C)C)[C@H]1O | – | > 11.4 µM
29 | O=C(O)[C@H]1C2c3ccccc3C(c3ccccc32)[C@@H]1C(=O)NCC1CC1 | – | > 11.4 µM
30 | Cc1ccc(S(=O)(=O)O[C@H]2CN3CCC2CC3)cc1 | – | > 11.4 µM
31 | O=C(O)[C@@H]1[C@H](C(=O)O)[C@]2(Cl)C(Cl)=C(Cl)[C@@]1(Cl)C2(Cl)Cl | – | > 11.4 µM
32 | O=C1C[C@@H]2OCC=C3CN4CC[C@]56c7ccccc7N1[C@@H]5[C@@H]2[C@H]3C[C@H]46 (tested in a mixture with another compound) | – | > 11.4 µM
33 | CC(C)CNCCc1ccccn1 | – | > 11.4 µM
34 | CS(=O)(=O)O[C@H]1CN2CCC1CC2 | – | > 11.4 µM
35 | C[C@@]12CC[C@H]3[C@@H](CC=C4C[C@H](OS(=O)(=O)O)CC[C@]43C)[C@H]1CCC2=O | inactive | –
36 | COc1ccc2c3c1O[C@@H]1C(=O)CC[C@@]4(O)[C@@H](C2)N(CC2CC2)CC[C@]314 | inactive | –
37 | COc1ccc2c(c1O)-c1cccc3c1[C@H](C2)N(C)CC3 | inactive | –
38 | COc1cc([C@@H](O)CN)ccc1O | inactive | –
39 | CO[C@@H]1CC=C2CCN3CCC4=C(CC(=O)OC4)[C@]23C1 | inactive | –
40 | C[C@]12CC[C@H](O)CC1=CC[C@@H]1[C@H]2CC[C@]2(C)C(=O)CC[C@H]12 | inactive | –
41 | C[C@@]12CC[C@H]3[C@@H](CC[C@@H]4C[C@H](O)CC[C@]43C)[C@H]1CC[C@H]2O | inactive | –
42 | CC(C)C[C@H](NP(=O)(O)O[C@@H]1O[C@@H](C)[C@@H](O)[C@@H](O)[C@H]1O)C(=O)N[C@@H](Cc1c[nH]c2ccccc12)C(=O)O | inactive | –
43 | C=CCN1CC[C@]23c4c5ccc(O)c4O[C@@H]2/C(=N/NC(=O)c2ccccc2)CC[C@@]3(O)[C@H]1C5 | inactive | –
